Source: PubChem BioAssay AID1469 (National Center for Advancing Translational Sciences (NCATS), 2008)
Screen size: about 280,000 compounds; about 180 (0.064%) were called active. Entries that show only a call come without a potency. Calls come from the whole dose curve; as a rule, active = well fitted inhibition curve with a large enough effect; inconclusive = small, poorly fitted or top-dose-only effect, or effect the other way; inactive = flat fitted curve, though single readings scatter. For the sample, actives were picked, then their nearest neighbours and some compounds at random.

The compounds below were run against Thyroid hormone receptor beta (Homo sapiens) (UniProt P10828) (assay: qHTS for Inhibitors of the Interaction of Thyroid Hormone Receptor and Steroid Receptor Coregulator 2). Conditions: TRbeta-SRC2 peptide binding, fluorescence polarization, receptor liganded with 1 µM T3; series mostly up to 106 µM.
Sequence of Thyroid hormone receptor beta (Homo sapiens) (P10828 whole entry, looked up): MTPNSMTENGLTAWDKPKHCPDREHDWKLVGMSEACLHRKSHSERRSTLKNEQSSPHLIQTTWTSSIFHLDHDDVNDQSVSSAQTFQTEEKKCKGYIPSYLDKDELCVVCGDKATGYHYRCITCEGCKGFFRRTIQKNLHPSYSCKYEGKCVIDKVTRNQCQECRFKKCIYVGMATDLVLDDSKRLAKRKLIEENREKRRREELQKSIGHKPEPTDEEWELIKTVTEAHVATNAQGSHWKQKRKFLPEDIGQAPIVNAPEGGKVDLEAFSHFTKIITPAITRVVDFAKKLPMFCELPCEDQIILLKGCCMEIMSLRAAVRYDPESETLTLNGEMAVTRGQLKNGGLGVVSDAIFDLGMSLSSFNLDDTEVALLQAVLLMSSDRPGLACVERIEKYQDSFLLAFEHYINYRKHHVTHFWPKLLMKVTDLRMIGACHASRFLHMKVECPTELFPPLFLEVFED
Description: NIH Molecular Libraries Probe Production Network [MLPCN]
NIH Chemical Genomics Center [NCGC]
Assay Provider: R. Kip Guy, St. Jude Children's Research Hospital
Thyroid receptor (TR) regulates many homeostatic processes including basal metabolism, cardiovascular function, body weight, and lipid trafficking. TR modulators are potential therapeutics for obesity and hyperlipidemias but current thyroid analogs have undesirable side effects, particularly cardiac stimulation. To identify inhibitors that specifically prevent the interaction of TR with the steroid receptor coregulator 2 (SRC2), a fluorescence polarization assay was screened. This assay detects interaction of the ligand-binding domain of human TRb with a Texas Red labeled SRC2 peptide, corresponding to a 20 amino acid region of the nuclear receptor interaction domain (Arnold et al., 2006). Small molecule inhibitors that block the interaction of TR and SRC2 are detected by a decrease in fluorescence polarization.
Arnold, L. A.; Estebanez-Perpina, E.; Togashi, M.; Shelat, A.; Ocasio, C. A.; McReynolds, A. C.; Nguyen, P.; Baxter, J. D.; Fletterick, R. J.; Webb, P.; Guy, R. K. A high-throughput screening method to identify small molecule inhibitors of thyroid hormone receptor coactivator binding. Sci STKE 2006, p 13.
NCGC Assay Protocol Summary:
For screening, 5 uL/well 0.6 uM TRb and 20 nM SRC2 Texas Red in protein buffer (20mM Tris hydrochloride, 100mM NaCl, 10% glycerol, 1mM EDTA, 0.01% NP-40, 1mM DTT, 1uM T3 and 5% DMSO) was dispensed into black solid 1536-well plates (Grenier) using a solenoid-based dispenser. Following transfer of 23 nL compound or DMSO vehicle by a pin tool, the plates were centrifuged 15 s at 1000 RPM and incubated 5 hr at ambient temperature. The plates were read by an Envision (Perkin Elmer) to detect fluorescence polarization of SRC2 Texas Red (555 nm excitation and 632 nm emission). Data were normalized to unbound (all components except TRb) and bound SRC2 Texas Red controls. In this assay, we provide % activity data for each concentration as well as potencies for the active compounds.
Keywords: NIH Roadmap, MLPCN, MLI, MLSMR, qHTS, NCGC, qHTS, thyroid hormone receptor, steroid receptor coactivator, fluorescence polarization
Note: nearly all actives have a fitted effect of over 50% in size.
Potency is the fitted concentration of half-maximal effect.

Compound | Potency
CCOc1ccc(N(Cc2ccccc2)C(=O)c2nc(S(C)(=O)=O)ncc2Cl)cc1 | inactive
CCOC(=O)c1cnc2c(C)cc(C)cc2c1Nc1ccc(N2CCOCC2)cc1 | inactive
Cc1ccc(C)c(Nc2nnc(-c3ccc(C)c(S(=O)(=O)N4CCCCC4)c3)c3ccccc23)c1 | inactive
CC(C)c1ccc(C2CC(=O)N3CN(C4CCCCC4)CSC3=C2C#N)cc1 (stereo not given) | inactive
COc1ccc(-c2noc(CSc3nc(C)cc(=O)[nH]3)n2)cc1OC | inactive
COc1ccc2cc(CNc3ccc(OC)c(OC)c3)c(=O)n(CC(=O)Nc3ccccc3F)c2c1 | inactive
Cc1cccc(NC(=O)CN(c2ccc(C(C)C)cc2)S(=O)(=O)c2c(C)nn(C)c2C)c1C | inactive
CCNS(=O)(=O)c1cc(-c2nnc(Nc3cccc(C(F)(F)F)c3)c3ccccc23)ccc1C | inactive
COCCOC(=O)c1sc(=S)n(CCOC)c1N | 39.8 µM (active)
O=C(C1CCCN(S(=O)(=O)c2cccc3nonc23)C1)N1CCN(c2ccccc2F)CC1 (stereo not given) | inactive
Cc1nnc(NC(=O)CSc2nc3c([nH]c4ccccc43)c(=O)n2-c2cccc(Cl)c2)s1 | inactive
COc1ccc(-c2cc(NCc3ccc(F)cc3)n3cnnc3n2)cc1 | inactive
COC(=O)c1ccc(NC(=O)CSc2n[nH]c(-c3ccccc3)n2)cc1 | inactive
COc1ccc(-c2cn3nc(N4CCC(C(=O)Nc5cccc(C)c5C)CC4)sc3n2)cc1 | inactive
CCn1cc(C(=O)N2CCN(c3cc(C)ccc3C)CC2)c(=O)c2cc(S(=O)(=O)N(C)C3CCCCC3)ccc21 | inactive
COc1ccc(-c2cc(C(=O)NCc3cc(OC)c(OC)c(OC)c3)[nH]n2)cc1 | inactive
CSc1ccc(C2C(C(=O)Nc3ccccc3)=C(C)Nc3nc4ccccc4n32)cc1 (stereo not given) | inactive
COc1ccc(-n2ccnc(NCCc3ccc(Cl)cc3)c2=O)cc1OC | inactive
CCOc1cccc(NC(=O)CSc2ncc(-c3ccc(Cl)cc3)[nH]2)c1 | inactive
CCn1c(C)c(C)c2cc(C(=O)NCCc3cc(OC)ccc3OC)ccc21 | inactive

Compound | Potency
CC1=C(c2ccc(C)cc2)S(=O)(=O)NC1=NCCCN1CCN(c2cc(C)ccc2C)CC1 | inactive
Cc1ccc(NC(=O)c2nc(S(=O)(=O)Cc3cccc(C)c3)ncc2Cl)cc1 | inactive
Cc1cc2c(cc3c(SCc4cccc(Cl)c4)nnc(C)n32)o1 | inactive
CCN(Cc1ccccc1)C(=O)c1cn(-c2cccc(OC)c2)c(=O)c2ccccc12 | inactive
Cc1c(C)n(Cc2ccc(Cl)cc2)c2ccc(C(=O)NCCc3ccc(S(N)(=O)=O)cc3)cc12 | inactive
O=C(Nc1c(C(=O)N2CCN(c3ccc(F)cc3)CC2)oc2ccccc12)c1ccco1 | inactive
O=C(NCCCN1CCN(c2cccc(Cl)c2)CC1)c1nnc(Cc2ccc(F)cc2Cl)o1 | inactive
Cc1ccc(NC(=O)CN2C(=O)C(c3ccc(F)cc3)=NC23CCCCCC3)c(C)c1 | inactive
COc1ccc(-c2cn3c(n2)sc2cc(C(=O)Nc4ccccc4F)ccc23)cc1 | inactive
Cc1ccc(CN2CCc3nc(N4CCN(C)CC4)ncc3C2)cc1 | inactive
CCOC(=O)c1oc2ccc(S(=O)(=O)n3nc(-c4ccccc4OC)cc3N)cc2c1C | inactive
COc1ccc2c(c1)c(N1CCCC1=O)c(C(=O)Nc1ccc(OC)c(Cl)c1)n2C | inactive
Clc1nc(Cl)c(Cl)c(Cl)c1Cl | inactive
O=C(/C=C/c1ccccc1[N+](=O)[O-])OC1CCCCC1=O (stereo not given) | inactive
O=C(c1cnn(-c2ccc(F)cc2)c1-n1cccc1)N1CCN(c2ccc(F)cc2)CC1 | inactive
CCC(C(=O)Nc1cc(OC)ccc1OC)n1c(=O)c(C(F)(F)F)nc2ccccc21 (stereo not given) | inactive
O=C(CSc1nc2nccnc2c(=O)n1CCc1c[nH]c2ccccc12)Nc1ccccc1F | inactive
COc1ccc(NS(=O)(=O)c2cc3c4c(c2)CC(=O)N4CCC3)cc1Cl | inactive
Cc1cccc(NC(c2cccc(F)c2)c2ccc3ccc(C)nc3c2O)n1 (stereo not given) | inactive
COc1ccc(-c2nc(C)c(CCNC(=O)c3ccc(C(F)(F)F)cc3)s2)cc1OC | inactive

Compound | Potency
O=C(NC1CC(=O)N(c2ccc(F)cc2)C1)c1ccc(S(=O)(=O)N2CCCC2)cc1 (stereo not given) | inactive
Cn1nc(-c2ccccc2)c(-c2ccccc2)c(C(=O)Nc2ccc(S(N)(=O)=O)cc2)c1=O | inactive
COc1ccc(Cl)cc1NC(=O)c1sc2nc3c(cc2c1N)CN(C)CC3 | inactive
CN(C)c1ccc(N/C=C/C(=O)C(F)(F)F)cc1 | 44.7 µM (active)
CC(=O)OC1=C(C(C)=O)N(Cc2ccccc2)S(=O)(=O)c2ccccc21 | inactive
O=C(/C=C/c1ccccc1[N+](=O)[O-])NCC1CCCO1 (stereo not given) | inactive
COc1ccc(CCNC(=O)c2nn(C)c3c2CSc2ccccc2-3)cc1OC | inactive
Cc1cccc(N2CCN(C(=O)CCn3c(=O)c4cccn4c4cccnc43)CC2C)c1 (stereo not given) | inactive
Cc1ccc(Nc2c(-c3ccc(N(C)C)cc3)nc3nc[nH]n23)cc1 | inactive
COc1ccc(-c2onc(C)c2C)cc1S(=O)(=O)NCC1CCN(Cc2cccc(F)c2)CC1 | inactive
Cc1cccc(OCCSc2nc3ccccc3n2CC(=O)N2CCCCC2)c1C | inactive
COc1cccc(-n2cc(C(=O)NCc3cccc(Cl)c3)c3ccccc3c2=O)c1 | inactive
COc1ccccc1N1CCN(C(=O)C2CCN(S(=O)(=O)c3c(C)noc3/C=C/c3ccc(C)cc3)CC2)CC1 | inactive
COc1ccc(-c2cccc(NS(=O)(=O)c3cc(C)c(OC)c(C)c3C)c2)nn1 | inactive
CCN1CCN(c2ncc3c(n2)CC(c2ccccc2O)CC3=O)CC1 (stereo not given) | inactive
CCOc1ccc2oc(=O)cc(CN3CCN(C(=O)c4ccc(F)cc4)CC3)c2c1 | inactive
Cc1ccccc1CNC(=O)CCCn1nc(C)c2sc3ccccc3c2c1=O | inactive
O=C(CSc1nccn1-c1ccc(F)cc1)Nc1cccc2ccccc12 | inactive
O=C1CSC2(C(=O)N(Cc3ccccc3)c3ccccc32)N1c1cccc(F)c1 (stereo not given) | inactive
Cc1nc2nc(SCC(=O)N(Cc3ccccc3)C(C)C)nn2c(C)c1Cc1ccccc1Cl | inactive
